This is part of a sample that, as a whole, favours compounds with a hit. Of some 83,000 tested, about 20% had one in any assay.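 Testing used 96-well plates and a 48-hour single-concentration exposure. Example: -40 means 40% of the starting cells died.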 Active and inactive are the calls of the source. The calls were made as follows: active = growth percent below 10; inactive = the rest.
tested on: SN12C renal; experiment: NCI-60 one-dose screen, 48 h (100 = growth as untreated, 0 = no growth, -100 = all killed); settings: 10 µM unless noted

Row | SMILES | growth
1 | COc1ccc2c(c1)OC13Oc4cc(OC)ccc4C=C1CCCCC3=C2 | 93.6% (inactive)
2 | C/C(=N/Nc1nc2ccccc2n1C)c1ccccn1 | 10.1% (inactive)
3 | Cc1nc2sc(C(=O)Nc3cccc4ccccc34)c(N)c2cc1C(C)O (configuration not stated) | 36% (inactive)
4 | N#Cc1c(-c2ccc(F)cc2)c(C#N)c2c(C#N)c(N)nn2c1N | 104% (inactive)
5 | CCOc1ccc(C2N(c3cc(OC)c(OC)c(OC)c3)C(=O)C2(F)F)cc1 (configuration not stated) | 51% (inactive)
6 | CCOc1ccccc1C(=O)/C=C/c1cc2ccccc2[nH]c1=O | -20.9% (active)
7 | Cc1ccc(C2=N[C@H]3CCC[C@@H]3N(c3ccccc3)C(C(Cl)Cl)=N2)cc1 | 107% (inactive)
8 | COc1cc(/C=C/CO)cc(OC)c1O[C@@H]1O[C@H](CO)[C@@H](O)[C@H](O)[C@H]1O | 96.8% (inactive)
9 | COc1ccc(C(=S)c2cc(OC)c(OC)c(OC)c2)cc1OC(=O)CCl | 34.6% (inactive)
10 | O=C1CCC23OC(c4ccccc4N12)C(O)C(O)C3O (configuration not stated) | 103% (inactive)
11 | COc1cc(/C=C/C(=O)c2cccs2)ccc1OCc1ccc(Cl)nc1 | 81.1% (inactive)
12 | O=c1c2ccccc2oc2ccc(OCCCCCN3CCCCCC3)cc12 | 69.4% (inactive)
13 | C=C1C(=O)O[C@H]2[C@H]1CC/C(COC(=O)NCC(=O)Nc1ccc(OC)c(C(N)=O)c1O)=C\CC[C@@]1(C)O[C@@H]21 | 37.9% (inactive)
14 | COc1ccc(-c2[nH]c3ccccc3c2C=C(C#N)C#N)cc1 | 44.6% (inactive)
15 | COC(=O)/C=C/c1cc(OC(C)=O)c2c(c1)C(C(=O)OC)C(c1ccc(OC(C)=O)c(OC(C)=O)c1)O2 (configuration not stated) | 23.6% (inactive)
16 | Nc1cc(N)c(S(=O)(=O)O)cc1N=Nc1cc([N+](=O)[O-])ccc1O | 100% (inactive)
17 | CC1CCN(CCCCCOc2ccc3oc4ccccc4c(=O)c3c2)CC1 | 69.3% (inactive)
18 | CCOC(=O)C1=C(C)n2nc(CC#N)c(C#N)c2NC1c1ccc(Cl)cc1 (configuration not stated) | 96.6% (inactive)
19 | Cc1cccc(C)c1NCc1nnc(-c2ccco2)o1 | 94.8% (inactive)

Row | SMILES | growth
20 | COC(=O)/C=C1\SC(=Nc2cccc(Cl)c2)N(CCc2c[nH]c3ccccc23)C1=O | 44.5% (inactive)
21 | COc1ccc(C(C)c2cc(OC)c(OC)c(OC)c2)cc1 (configuration not stated) | 39.1% (inactive)
22 | CCO/C=N/S(=O)(=O)c1cc2c(cc1Cl)NC=NS2(=O)=O | 104% (inactive)
23 | COc1ccc([C@H]2[C@@H](F)C(=O)N2c2cc(OC)c(OC)c(OC)c2)cc1F | 33.3% (inactive)
24 | O=C(CN1N=C(c2ccc(F)cc2)CCC1=O)Nc1nccs1 | 96.9% (inactive)
25 | Nc1cc(N)nc(SCC(=O)O)n1 | 103% (inactive)
26 | CCOC(=O)NCCc1nc2c([nH]1)c(=O)n(C)c(=O)n2C | 101% (inactive)
27 | CC1(c2ccccc2Cl)NC(=O)NC1=O (configuration not stated) | 105% (inactive)
28 | C=C1C(=O)O[C@H]2[C@H]1CC/C(COC(=O)n1ccnc1)=C\CC[C@@]1(C)O[C@@H]21 | 96.2% (inactive)
29 | COc1ccccc1-c1ccc2nc(NC(=O)Nc3cc(C(F)(F)F)cc(C(F)(F)F)c3)sc2c1 | 13% (inactive)
30 | O=C1NC(SCc2ccc(F)cc2)=N/C1=C/c1cccc(OCc2ccc(Cl)cc2)c1 | 22.1% (inactive)
31 | O=C(CCc1nnc2sc(OCc3ccccc3)nn12)c1nc2ccc([N+](=O)[O-])cc2[nH]1 | 106% (inactive)
32 | Nc1c(C(=O)Nc2ccccn2)sc2nc3c(cc12)CCCC3 | 50.1% (inactive)
33 | Cc1nnc(/N=C2\NC(=O)/C(=C/c3ccsc3)S2)s1 | 99.7% (inactive)
34 | Cc1cc(Nc2nc(SCc3ccc(C(=O)Nc4ccc(F)cc4N)cc3)nn3cccc23)n[nH]1 | 29% (inactive)
35 | Oc1c(CCl)cc(Cl)cc1Cc1cc(Cl)cc(Cc2cc(Cl)cc(CCl)c2O)c1O | 8.92% (active)
36 | COc1ccc(C2N(c3cc(OC)c(OC)c(OC)c3)C(=O)C2(F)F)cc1F (configuration not stated) | 54.9% (inactive)
37 | COc1cc2c(cc1OC)C(Sc1ccc(Cl)cc1)c1c(nc(N)c(C#N)c1N)O2 (configuration not stated) | 1.66% (active)

Source: PubChem BioAssay (NCI)
